# From the supplement of paper PMC6522484
# ± gives the standard deviation of the averaged measurements.
# Assays:
# DLD1 [1] = assay: cell viability (CellTiter-Glo) relative to plate median (fraction of plate median); higher = more viable cells; conditions: 10 µM, treatment time 24 h
# Outline: (§1)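 Reporter and viability luminescence were measured in colorectal cancer cells stably carrying lentiviral TCF/Wnt firefly luciferase reporters. The cells were exposed to kinase inhibitor library compounds at a final 10 µM for 24 h, starting 24 h after seeding in 384-well plates. Each well was normalised to the plate median (webcellHTS2, additive, no log transformation), and two independent replicates were averaged.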
# HCT116 [2] = assay: as above; conditions: 10 µM; treatment time 24 h; reporter: TCF4/Wnt
# Outline: as §1
# SW480 [3] = assay: as above; conditions: 10 µM; treatment time 24 h; reporter: 7TFP
# Outline: as §1
# DLD1 [4] = assay: TCF/Wnt firefly luciferase reporter signal relative to plate median (fraction of plate median); higher = higher Wnt reporter signal; conditions: 10 µM, treatment time 24 h
# Outline: as §1
# HCT116 [5] = assay: as above; conditions: 10 µM; treatment time 24 h; reporter: TCF4/Wnt
# Outline: as §1
# SW480 [6] = assay: as above; conditions: 10 µM; treatment time 24 h; reporter: 7TFP
# Outline: as §1
smiles,measurement,setting,value
O=c1cc(-c2cccc3c2Sc2ccccc2S3)oc(N2CCOCC2)c1,cell viability,DLD1 [1]; reporter: 7TFP,1.02 ± 0.1
same,cell viability,DLD1 [1]; reporter: TCF4/Wnt,0.999 ± 0.03
same,cell viability,HCT116 [2],1.11 ± 0.035
same,cell viability,SW480 [3],0.875 ± 0.0042
same,TCF/Wnt firefly luciferase reporter signal,DLD1 [4]; reporter: 7TFP,1.42 ± 0.13
same,TCF/Wnt firefly luciferase reporter signal,DLD1 [4]; reporter: TCF4/Wnt,1.18 ± 0.13
same,TCF/Wnt firefly luciferase reporter signal,HCT116 [5],1.6 ± 0.4
same,TCF/Wnt firefly luciferase reporter signal,SW480 [6],1.18 ± 0.13
CC[C@@H]1C(=O)N(C)c2cnc(Nc3ccc(C(=O)NC4CCN(C)CC4)cc3OC)nc2N1C1CCCC1,cell viability,DLD1 [1]; reporter: 7TFP,0.736 ± 0.16
same,cell viability,DLD1 [1]; reporter: TCF4/Wnt,0.863 ± 0.04
same,cell viability,HCT116 [2],0.56 ± 0.13
same,cell viability,SW480 [3],0.897 ± 0.067
same,TCF/Wnt firefly luciferase reporter signal,DLD1 [4]; reporter: 7TFP,1.97 ± 0.2
same,TCF/Wnt firefly luciferase reporter signal,DLD1 [4]; reporter: TCF4/Wnt,2.25 ± 0.078
same,TCF/Wnt firefly luciferase reporter signal,HCT116 [5],0.983 ± 0.93
same,TCF/Wnt firefly luciferase reporter signal,SW480 [6],1.36 ± 0.48
CC(=O)Nc1cccc(-n2c(=O)n(C3CC3)c(=O)c3c(Nc4ccc(I)cc4F)n(C)c(=O)c(C)c32)c1,cell viability,DLD1 [1]; reporter: 7TFP,1.33 ± 0.057
same,cell viability,DLD1 [1]; reporter: TCF4/Wnt,1.29 ± 0.13
same,cell viability,HCT116 [2],0.9995 ± 0.00071
same,cell viability,SW480 [3],1.19 ± 0.042
same,TCF/Wnt firefly luciferase reporter signal,DLD1 [4]; reporter: 7TFP,1.09 ± 0.52
same,TCF/Wnt firefly luciferase reporter signal,DLD1 [4]; reporter: TCF4/Wnt,1.39 ± 0.54
same,TCF/Wnt firefly luciferase reporter signal,HCT116 [5],1.32 ± 0.58
same,TCF/Wnt firefly luciferase reporter signal,SW480 [6],2.02 ± 0.042
COC(=O)Nc1ccc(-c2nc(N3CCOCC3)c3cnn(C4CCN(C(=O)OC)CC4)c3n2)cc1,cell viability,DLD1 [1]; reporter: 7TFP,1.13 ± 0.014
same,cell viability,DLD1 [1]; reporter: TCF4/Wnt,1.13 ± 0.028
same,cell viability,HCT116 [2],1.105 ± 0.0071
same,cell viability,SW480 [3],1.11 ± 0.028
same,TCF/Wnt firefly luciferase reporter signal,DLD1 [4]; reporter: 7TFP,1.07 ± 0.057
same,TCF/Wnt firefly luciferase reporter signal,DLD1 [4]; reporter: TCF4/Wnt,0.973 ± 0.053
same,TCF/Wnt firefly luciferase reporter signal,HCT116 [5],1.23 ± 0.12
same,TCF/Wnt firefly luciferase reporter signal,SW480 [6],1.11 ± 0.085
O=C1NC(=O)[C@@H](c2cn3c4c(cccc24)CCC3)[C@@H]1c1c[nH]c2ccccc12 [ARQ 197 (Tivantinib)],cell viability,DLD1 [1]; reporter: 7TFP,0.995 ± 0.18
same,cell viability,DLD1 [1]; reporter: TCF4/Wnt,1.01 ± 0.017
same,cell viability,HCT116 [2],0.593 ± 0.15
same,cell viability,SW480 [3],1.07 ± 0.014
same,TCF/Wnt firefly luciferase reporter signal,DLD1 [4]; reporter: 7TFP,0.632 ± 0.25
same,TCF/Wnt firefly luciferase reporter signal,DLD1 [4]; reporter: TCF4/Wnt,0.788 ± 0.31
same,TCF/Wnt firefly luciferase reporter signal,HCT116 [5],0.241 ± 0.028
same,TCF/Wnt firefly luciferase reporter signal,SW480 [6],0.701 ± 0.043
CNC(=O)c1ccc(C)c(-n2c(C)cc(OCc3ccc(F)cc3F)c(Br)c2=O)c1,cell viability,DLD1 [1]; reporter: 7TFP,1.07 ± 0.057
same,cell viability,DLD1 [1]; reporter: TCF4/Wnt,1.015 ± 0.0071
same,cell viability,HCT116 [2],1.05 ± 0.035
same,cell viability,SW480 [3],0.868 ± 0.047
same,TCF/Wnt firefly luciferase reporter signal,DLD1 [4]; reporter: 7TFP,1.17 ± 0.24
same,TCF/Wnt firefly luciferase reporter signal,DLD1 [4]; reporter: TCF4/Wnt,1.02 ± 0.061
same,TCF/Wnt firefly luciferase reporter signal,HCT116 [5],0.81 ± 0.046
same,TCF/Wnt firefly luciferase reporter signal,SW480 [6],1.02 ± 0.11
Nc1ncnc2c1c(-c1cnc3[nH]ccc3c1)nn2C1CCCC1,cell viability,DLD1 [1]; reporter: 7TFP,0.8 ± 0.14
same,cell viability,DLD1 [1]; reporter: TCF4/Wnt,0.862 ± 0.063
same,cell viability,HCT116 [2],0.489 ± 0.15
same,cell viability,SW480 [3],0.967 ± 0.15
same,TCF/Wnt firefly luciferase reporter signal,DLD1 [4]; reporter: 7TFP,0.322 ± 0.033
same,TCF/Wnt firefly luciferase reporter signal,DLD1 [4]; reporter: TCF4/Wnt,0.51 ± 0.084
same,TCF/Wnt firefly luciferase reporter signal,HCT116 [5],0.21 ± 0.035
same,TCF/Wnt firefly luciferase reporter signal,SW480 [6],0.562 ± 0.064
Cc1nc(NC(=O)N2CCC[C@H]2C(N)=O)sc1-c1ccnc(C(C)(C)C(F)(F)F)c1,cell viability,DLD1 [1]; reporter: 7TFP,0.977 ± 0.047
same,cell viability,DLD1 [1]; reporter: TCF4/Wnt,0.996 ± 0.034
same,cell viability,HCT116 [2],0.938 ± 0.1
same,cell viability,SW480 [3],1.09 ± 0.028
same,TCF/Wnt firefly luciferase reporter signal,DLD1 [4]; reporter: 7TFP,0.558 ± 0.062
same,TCF/Wnt firefly luciferase reporter signal,DLD1 [4]; reporter: TCF4/Wnt,0.711 ± 0.13
same,TCF/Wnt firefly luciferase reporter signal,HCT116 [5],0.985 ± 0.13
same,TCF/Wnt firefly luciferase reporter signal,SW480 [6],0.791 ± 0.024
CC(C)(C)c1cc(/C=C(\C#N)C(N)=S)cc(C(C)(C)C)c1O [Tyrphostin AG 879 (AG 879)],cell viability,DLD1 [1]; reporter: 7TFP,0.851 ± 0.1
same,cell viability,DLD1 [1]; reporter: TCF4/Wnt,0.911 ± 0.098
same,cell viability,HCT116 [2],0.979 ± 0.1
same,cell viability,SW480 [3],0.844 ± 0.018
same,TCF/Wnt firefly luciferase reporter signal,DLD1 [4]; reporter: 7TFP,0.707 ± 0.12
same,TCF/Wnt firefly luciferase reporter signal,DLD1 [4]; reporter: TCF4/Wnt,1.04 ± 0.042
same,TCF/Wnt firefly luciferase reporter signal,HCT116 [5],0.791 ± 0.12
same,TCF/Wnt firefly luciferase reporter signal,SW480 [6],0.878 ± 0.041
FC(F)(F)c1ccc(Nc2nc3ccc(Oc4ccnc(-c5ncc(C(F)(F)F)[nH]5)c4)cc3[nH]2)cc1 [Raf265 derivative],cell viability,DLD1 [1]; reporter: 7TFP,1.1
same,cell viability,DLD1 [1]; reporter: TCF4/Wnt,1.07 ± 0.014
same,cell viability,HCT116 [2],1.2 ± 0.21
same,cell viability,SW480 [3],0.975 ± 0.12
same,TCF/Wnt firefly luciferase reporter signal,DLD1 [4]; reporter: 7TFP,1.11 ± 0.085
same,TCF/Wnt firefly luciferase reporter signal,DLD1 [4]; reporter: TCF4/Wnt,1.16 ± 0.085
same,TCF/Wnt firefly luciferase reporter signal,HCT116 [5],0.912 ± 0.28
same,TCF/Wnt firefly luciferase reporter signal,SW480 [6],0.81 ± 0.44
